{"source": "PubChem BioAssay (EPA / NIEHS)", "note": "Active and inactive are the calls of the source. How the source made its calls: active means hit-call score of the fitted dose curve at least 0.9, where 1 is the maximum; inactive means score below 0.9."}
{"target": "Retinoic acid receptor alpha (Homo sapiens) (UniProt P10276)", "sequence (P10276 whole entry, looked up)": "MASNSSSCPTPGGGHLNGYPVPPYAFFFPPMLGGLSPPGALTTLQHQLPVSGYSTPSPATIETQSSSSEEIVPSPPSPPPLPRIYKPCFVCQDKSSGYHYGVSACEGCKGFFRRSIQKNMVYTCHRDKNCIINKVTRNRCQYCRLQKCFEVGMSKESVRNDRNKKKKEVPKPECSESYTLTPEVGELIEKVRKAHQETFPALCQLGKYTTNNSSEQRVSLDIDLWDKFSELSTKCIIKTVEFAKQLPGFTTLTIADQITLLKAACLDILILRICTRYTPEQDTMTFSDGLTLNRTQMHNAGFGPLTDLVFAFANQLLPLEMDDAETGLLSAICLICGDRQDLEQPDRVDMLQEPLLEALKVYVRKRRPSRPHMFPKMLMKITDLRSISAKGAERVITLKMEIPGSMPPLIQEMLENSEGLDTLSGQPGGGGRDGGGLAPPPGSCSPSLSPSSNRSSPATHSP", "test": "ATG_DR5_RAR_CIS: Attagene CIS-FACTORIAL HepG2 Assay for human Retinoic Acid Receptor Alpha (RARE), DR5 submotif (AID 2282934);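 on AC50: reporter responds to endogenous RAR alpha beta and gamma in HepG2 not RARA alone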", "details": "HepG2 Attagene cis-factorial RARE DR5 reporter, mRNA; actives raise or lower the signal", "in_short": "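Reporter transcripts from a DR5-regulated unit, measured via RT-PCR plus capillary electrophoresis, reflect endogenous RAR activity in transiently transfected human HepG2 liver cells. Exposure lasted 24 h; gain or loss of signal scored against DMSO.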"}
{"compound": "C=CC(=O)OCC(CO)(COCC(COC(=O)C=C)(COC(=O)C=C)COC(=O)C=C)COC(=O)C=C", "AC50": "11 µM (active)"}
{"compound": "FC(F)(F)C(F)(F)C(F)(F)Br", "outcome": "inactive"}
{"compound": "COCC1CCC(CO)CC1", "note": "(stereo not drawn)", "outcome": "inactive"}
{"compound": "C=COC(=O)C(C)(C)CCCCCC", "outcome": "inactive"}
{"compound": "CCCCc1ccc2ccccc2c1S(=O)(=O)O", "outcome": "inactive"}
{"compound": "C=Cc1ccc(O)c(OC)c1", "outcome": "inactive"}
{"compound": "FC(F)=C(F)C(F)(F)C(F)(F)C(F)(F)C(F)F", "outcome": "inactive"}
{"compound": "O=C1c2ccc(O)c(O)c2C(=O)c2c(O)ccc(O)c21", "outcome": "inactive"}
{"compound": "CCOC(=O)CN[C@@H](C(=O)N1CC[C@H]1C(=O)NCc1ccc(/C(N)=N/O)cc1)C1CCCCC1", "outcome": "inactive"}
{"compound": "CC(C)CCOCCC(C)C", "outcome": "inactive"}
{"compound": "Cc1ccc(N=Nc2c(O)ccc3ccccc23)c(C)c1", "outcome": "inactive"}
{"compound": "C=CC(=O)OCCN(CC)CC", "outcome": "inactive"}
{"compound": "Cc1ccc(S(=O)(=O)O)cc1", "outcome": "inactive"}
{"compound": "CCCCCCCCCCCCOC(=O)c1cc(O)c(O)c(O)c1", "outcome": "inactive"}
{"compound": "CCCCCCCCCCCCCCCC(=O)OC", "outcome": "inactive"}
{"compound": "CC1CCC(CO)CC1", "note": "(stereo not drawn)", "outcome": "inactive"}
{"compound": "CCCCCC(C)OC(=O)COc1ccc(Cl)c2cccnc12", "note": "(stereo not drawn)", "outcome": "inactive"}
{"compound": "FC(F)(F)N1C(F)(F)C(F)(F)OC(F)(F)C1(F)F", "outcome": "inactive"}
{"compound": "C/C=C/C(=O)C1=C(C)CCCC1(C)C", "outcome": "inactive"}
{"compound": "CCc1ccccc1O", "outcome": "inactive"}
{"compound": "CCCCCCCCCCCC[N+](C)(C)CCCCCCCCCCCC", "outcome": "inactive"}
{"compound": "Clc1ccc2c(Cl)ccnc2c1", "outcome": "inactive"}
{"compound": "CCCCCCCCCCCCCC[n+]1ccccc1", "outcome": "inactive"}
{"compound": "O=C(C=C(O)C(F)(F)F)C(F)(F)F", "outcome": "inactive"}
{"compound": "Cc1cccc2c1ccc1ccccc12", "outcome": "inactive"}
{"compound": "CCCCCCCCC1CCC(=O)O1", "note": "(stereo not drawn)", "outcome": "inactive"}
{"compound": "c1ccc(CNc2ncnc3c2ncn3C2CCCCO2)cc1", "note": "(stereo not drawn)", "outcome": "inactive"}
{"compound": "CCOC(OCC)C(=O)c1ccccc1", "outcome": "inactive"}
{"compound": "C[N+](C)(CCCNS(=O)(=O)CCC(F)(F)C(F)(F)C(F)(F)C(F)(F)C(F)(F)C(F)(F)F)CC(=O)[O-]", "outcome": "inactive"}
{"compound": "Nc1ccn([C@@H]2O[C@H](CO)[C@@H](O)C2O)c(=O)n1", "note": "(stereo partly drawn)", "outcome": "inactive"}
{"compound": "CC(C)(C)C1CCCCC1O", "note": "(stereo not drawn)", "outcome": "inactive"}
{"compound": "Cc1cncc(C)c1", "outcome": "inactive"}
{"compound": "CC(=O)CC(C)C", "outcome": "inactive"}
{"target": "Transcription factor E2F1 (Homo sapiens) (UniProt Q01094)", "sequence (Q01094 whole entry, looked up)": "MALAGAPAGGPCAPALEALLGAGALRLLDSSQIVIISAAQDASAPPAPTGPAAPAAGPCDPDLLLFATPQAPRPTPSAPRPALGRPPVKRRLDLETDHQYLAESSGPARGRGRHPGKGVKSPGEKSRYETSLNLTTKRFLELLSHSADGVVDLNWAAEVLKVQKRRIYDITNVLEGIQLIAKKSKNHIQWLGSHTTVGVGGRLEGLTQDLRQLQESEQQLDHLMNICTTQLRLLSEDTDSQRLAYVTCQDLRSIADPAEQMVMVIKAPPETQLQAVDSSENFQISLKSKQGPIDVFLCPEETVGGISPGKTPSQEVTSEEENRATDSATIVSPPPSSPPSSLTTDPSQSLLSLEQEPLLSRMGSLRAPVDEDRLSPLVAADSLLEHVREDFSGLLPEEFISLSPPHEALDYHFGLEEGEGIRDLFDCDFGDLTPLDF", "test": "ATG_E2F_CIS: Attagene CIS-FACTORIAL HepG2 Assay for human E2F Transcription Factor 1 (AID 2282935)", "details": "HepG2 Attagene cis-reporter, E2F reporter RNA transcripts; actives raise or lower the signal", "in_short": "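Cis-element reporter mRNA induction in transiently transfected HepG2, 24 h exposure. Activity fitted in both directions relative to DMSO negative control.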"}
{"compound": "COCC1CCC(CO)CC1", "note": "(stereo not drawn)", "outcome": "inactive"}
{"compound": "C=COC(=O)C(C)(C)CCCCCC", "outcome": "inactive"}
{"compound": "C=Cc1ccc(O)c(OC)c1", "outcome": "inactive"}
{"compound": "FC(F)=C(F)C(F)(F)C(F)(F)C(F)(F)C(F)F", "outcome": "inactive"}
{"compound": "NS(=O)(=O)O", "outcome": "inactive"}
{"compound": "O=C1c2ccc(O)c(O)c2C(=O)c2c(O)ccc(O)c21", "outcome": "inactive"}
{"compound": "CCOC(=O)CN[C@@H](C(=O)N1CC[C@H]1C(=O)NCc1ccc(/C(N)=N/O)cc1)C1CCCCC1", "outcome": "inactive"}
{"compound": "CC(C)CCOCCC(C)C", "outcome": "inactive"}
{"compound": "C=CC(=C)CC/C=C(\\C)CCC=C(C)C", "outcome": "inactive"}
{"compound": "Cc1ccc(N=Nc2c(O)ccc3ccccc23)c(C)c1", "outcome": "inactive"}
{"compound": "Cc1ccc(S(=O)(=O)O)cc1", "outcome": "inactive"}
{"compound": "CCCCCCCCCCCCCCCC(=O)OC", "outcome": "inactive"}
{"compound": "CC1CCC(CO)CC1", "note": "(stereo not drawn)", "outcome": "inactive"}
{"compound": "CCCCCC(C)OC(=O)COc1ccc(Cl)c2cccnc12", "note": "(stereo not drawn)", "outcome": "inactive"}
{"compound": "FC(F)(F)N1C(F)(F)C(F)(F)OC(F)(F)C1(F)F", "outcome": "inactive"}
{"compound": "C/C=C/C(=O)C1=C(C)CCCC1(C)C", "outcome": "inactive"}
{"compound": "CNNCc1ccc(C(=O)NC(C)C)cc1", "outcome": "inactive"}
{"compound": "CCCCCCCCCCCC[N+](C)(C)CCCCCCCCCCCC", "outcome": "inactive"}
{"compound": "Cc1cc(=O)oc2cc(O)ccc12", "outcome": "inactive"}
{"compound": "CCCCCCCCCCCCCC[n+]1ccccc1", "outcome": "inactive"}
{"compound": "CCCCCCCCC1CCC(=O)O1", "note": "(stereo not drawn)", "outcome": "inactive"}
{"compound": "CCOC(OCC)C(=O)c1ccccc1", "outcome": "inactive"}
{"compound": "C[N+](C)(CCCNS(=O)(=O)CCC(F)(F)C(F)(F)C(F)(F)C(F)(F)C(F)(F)C(F)(F)F)CC(=O)[O-]", "outcome": "inactive"}
{"compound": "Nc1ccn([C@@H]2O[C@H](CO)[C@@H](O)C2O)c(=O)n1", "note": "(stereo partly drawn)", "outcome": "inactive"}
{"compound": "CC(=O)CC(C)C", "outcome": "inactive"}
